We go through seven compounds from ChEMBL document CHEMBL1961873, “Compounds: GSK PKIS; Assays: Nanosyn kinase panel” (2012).

Test [1] deals with Calcium/calmodulin-dependent protein kinase type II subunit alpha (Homo sapiens) (UniProt Q9UQM7). Particulars: at 1 µM.
The target of test [2] is Calcium/calmodulin-dependent protein kinase type II subunit delta (Homo sapiens) (UniProt Q13557). Particulars: at 0.1 µM.
Test [3] shares this target. Particulars: at 1 µM.
The target in test [4] is T1, Calcium/calmodulin-dependent protein kinase type IV (Homo sapiens) (UniProt Q16566).
T1 sequence (whole entry): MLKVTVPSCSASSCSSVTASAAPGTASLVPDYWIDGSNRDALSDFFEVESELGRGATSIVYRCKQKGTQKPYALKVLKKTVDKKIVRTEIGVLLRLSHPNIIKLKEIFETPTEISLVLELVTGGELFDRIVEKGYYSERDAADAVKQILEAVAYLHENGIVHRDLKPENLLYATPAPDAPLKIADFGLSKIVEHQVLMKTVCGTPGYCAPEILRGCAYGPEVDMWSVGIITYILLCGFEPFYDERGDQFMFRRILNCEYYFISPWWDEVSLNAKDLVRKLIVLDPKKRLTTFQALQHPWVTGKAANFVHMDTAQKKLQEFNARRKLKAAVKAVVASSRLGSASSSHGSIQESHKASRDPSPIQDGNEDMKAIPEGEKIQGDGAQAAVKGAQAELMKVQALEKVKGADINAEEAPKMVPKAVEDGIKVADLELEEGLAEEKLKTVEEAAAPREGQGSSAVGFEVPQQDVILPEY
Particulars: at 0.1 µM.

Test [5] deals with T1, Calcium/calmodulin-dependent protein kinase type IV (Homo sapiens). Particulars: at 1 µM.
Test [6] has as its target T2, Serine/threonine-protein kinase Chk1 (Homo sapiens) (UniProt O14757).
T2 sequence (whole entry): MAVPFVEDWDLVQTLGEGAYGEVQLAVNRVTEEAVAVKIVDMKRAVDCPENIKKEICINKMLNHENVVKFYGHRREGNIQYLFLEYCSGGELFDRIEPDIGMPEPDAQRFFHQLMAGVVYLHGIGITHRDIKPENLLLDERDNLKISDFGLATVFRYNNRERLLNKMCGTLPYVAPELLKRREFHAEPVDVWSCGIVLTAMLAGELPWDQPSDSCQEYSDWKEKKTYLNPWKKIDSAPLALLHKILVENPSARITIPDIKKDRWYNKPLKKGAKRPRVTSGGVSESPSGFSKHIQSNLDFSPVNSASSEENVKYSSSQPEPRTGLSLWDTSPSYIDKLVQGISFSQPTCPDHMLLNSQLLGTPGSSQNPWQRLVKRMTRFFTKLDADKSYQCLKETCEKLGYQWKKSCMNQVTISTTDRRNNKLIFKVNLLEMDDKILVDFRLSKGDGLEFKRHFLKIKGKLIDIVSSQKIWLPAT
Particulars: at 0.1 µM.

Test [7] deals with T2, Serine/threonine-protein kinase Chk1 (Homo sapiens). Particulars: at 1 µM.
Test [8] concerns the target Serine/threonine-protein kinase Chk2 (Homo sapiens) (UniProt O96017). Particulars: at 0.1 µM.
Test [9] has the same target. Particulars: at 1 µM.
Test [10] concerns the target Death-associated protein kinase 1 (Homo sapiens) (UniProt P53355). Particulars: at 0.1 µM.
Test [11] shares this target. Particulars: at 1 µM.
In test [12] the target is T3, Serine/threonine-protein kinase DCLK2 (Homo sapiens) (UniProt Q8N568).
T3 sequence (whole entry): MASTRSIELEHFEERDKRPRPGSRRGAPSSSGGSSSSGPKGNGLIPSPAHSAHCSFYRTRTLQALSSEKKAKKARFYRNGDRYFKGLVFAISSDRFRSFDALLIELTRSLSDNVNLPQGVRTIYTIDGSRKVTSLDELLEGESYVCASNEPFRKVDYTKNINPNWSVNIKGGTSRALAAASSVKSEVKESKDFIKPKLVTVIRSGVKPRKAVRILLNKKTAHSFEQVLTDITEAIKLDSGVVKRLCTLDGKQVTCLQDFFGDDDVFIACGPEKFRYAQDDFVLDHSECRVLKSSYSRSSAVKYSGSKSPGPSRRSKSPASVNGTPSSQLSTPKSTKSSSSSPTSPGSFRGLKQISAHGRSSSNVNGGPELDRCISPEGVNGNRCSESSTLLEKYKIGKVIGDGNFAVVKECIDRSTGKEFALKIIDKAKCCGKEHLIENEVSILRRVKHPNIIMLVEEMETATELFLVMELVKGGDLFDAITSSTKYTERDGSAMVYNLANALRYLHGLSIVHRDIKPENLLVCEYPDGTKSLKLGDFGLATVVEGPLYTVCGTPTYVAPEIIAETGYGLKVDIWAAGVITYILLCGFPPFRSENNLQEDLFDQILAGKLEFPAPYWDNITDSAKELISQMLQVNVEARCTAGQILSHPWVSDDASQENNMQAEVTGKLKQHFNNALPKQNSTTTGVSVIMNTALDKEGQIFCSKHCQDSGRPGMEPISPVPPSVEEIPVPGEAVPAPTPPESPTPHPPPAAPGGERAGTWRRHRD
Particulars: at 0.1 µM.

The target of test [13] is T3, Serine/threonine-protein kinase DCLK2 (Homo sapiens). Particulars: at 1 µM.
The target in test [14] is MAP kinase-activated protein kinase 2 (Homo sapiens) (UniProt P49137). Particulars: at 0.1 µM.
Test [15] has the same target. Particulars: at 1 µM.
Test [16] has as its target MAP kinase-activated protein kinase 3 (Homo sapiens) (UniProt Q16644). Particulars: at 0.1 µM.
Test [17] shares this target. Particulars: at 1 µM.
In test [18] the target is Serine/threonine-protein kinase MARK1 (Homo sapiens) (UniProt Q9P0L2). Particulars: at 0.1 µM.
Test [19] has the same target. Particulars: at 1 µM.
Test [20] addresses MAP/microtubule affinity-regulating kinase 3 (Homo sapiens) (UniProt P27448). Particulars: at 0.1 µM.

Sequence of Calcium/calmodulin-dependent protein kinase type II subunit delta (Homo sapiens) (Q13557 whole entry): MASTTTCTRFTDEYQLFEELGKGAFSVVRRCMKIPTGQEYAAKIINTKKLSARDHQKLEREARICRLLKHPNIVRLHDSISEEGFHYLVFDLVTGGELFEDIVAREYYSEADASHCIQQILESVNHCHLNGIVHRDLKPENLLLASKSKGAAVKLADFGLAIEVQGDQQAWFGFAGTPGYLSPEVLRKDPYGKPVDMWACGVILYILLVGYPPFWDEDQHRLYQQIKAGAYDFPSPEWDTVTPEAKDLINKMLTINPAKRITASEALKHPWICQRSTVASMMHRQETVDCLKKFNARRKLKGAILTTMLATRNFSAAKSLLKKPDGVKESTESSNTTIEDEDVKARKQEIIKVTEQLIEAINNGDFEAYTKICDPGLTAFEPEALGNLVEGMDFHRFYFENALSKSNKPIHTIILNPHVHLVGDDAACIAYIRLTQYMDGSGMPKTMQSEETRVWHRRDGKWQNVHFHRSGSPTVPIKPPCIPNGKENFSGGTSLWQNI
Sequence of MAP kinase-activated protein kinase 3 (Homo sapiens) (Q16644 whole entry, looked up): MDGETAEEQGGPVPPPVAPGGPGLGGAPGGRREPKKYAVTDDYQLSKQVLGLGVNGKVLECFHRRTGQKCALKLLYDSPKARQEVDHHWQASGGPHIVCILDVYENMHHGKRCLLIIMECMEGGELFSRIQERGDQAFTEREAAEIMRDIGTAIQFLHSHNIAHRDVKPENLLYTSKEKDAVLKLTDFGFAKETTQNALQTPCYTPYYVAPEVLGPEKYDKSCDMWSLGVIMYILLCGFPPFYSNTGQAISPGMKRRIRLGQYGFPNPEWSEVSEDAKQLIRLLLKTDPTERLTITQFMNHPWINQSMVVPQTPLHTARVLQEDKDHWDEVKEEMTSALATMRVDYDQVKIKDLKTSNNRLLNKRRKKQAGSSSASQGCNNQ
Sequence of Serine/threonine-protein kinase MARK1 (Homo sapiens) (Q9P0L2 whole entry, looked up): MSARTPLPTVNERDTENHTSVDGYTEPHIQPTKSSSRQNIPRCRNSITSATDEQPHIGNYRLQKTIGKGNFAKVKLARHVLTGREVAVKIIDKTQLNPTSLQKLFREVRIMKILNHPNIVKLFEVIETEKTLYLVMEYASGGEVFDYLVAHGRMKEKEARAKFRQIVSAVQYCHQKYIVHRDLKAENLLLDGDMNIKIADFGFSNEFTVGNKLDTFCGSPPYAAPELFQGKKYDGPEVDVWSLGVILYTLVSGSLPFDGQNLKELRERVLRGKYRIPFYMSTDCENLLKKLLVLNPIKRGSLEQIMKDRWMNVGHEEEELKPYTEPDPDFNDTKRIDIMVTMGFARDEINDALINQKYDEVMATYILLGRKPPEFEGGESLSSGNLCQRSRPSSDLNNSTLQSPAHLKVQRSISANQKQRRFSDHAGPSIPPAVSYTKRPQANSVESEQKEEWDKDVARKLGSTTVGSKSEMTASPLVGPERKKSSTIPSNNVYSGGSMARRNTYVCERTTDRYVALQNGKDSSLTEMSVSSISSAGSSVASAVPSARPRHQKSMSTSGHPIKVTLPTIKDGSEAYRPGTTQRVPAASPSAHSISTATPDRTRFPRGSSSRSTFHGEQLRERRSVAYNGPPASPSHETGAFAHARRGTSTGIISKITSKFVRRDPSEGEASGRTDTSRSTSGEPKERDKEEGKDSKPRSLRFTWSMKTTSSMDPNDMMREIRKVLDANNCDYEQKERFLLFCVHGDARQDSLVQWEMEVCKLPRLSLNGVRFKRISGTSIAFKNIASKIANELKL
Sequence of MAP/microtubule affinity-regulating kinase 3 (Homo sapiens) (P27448 whole entry, looked up): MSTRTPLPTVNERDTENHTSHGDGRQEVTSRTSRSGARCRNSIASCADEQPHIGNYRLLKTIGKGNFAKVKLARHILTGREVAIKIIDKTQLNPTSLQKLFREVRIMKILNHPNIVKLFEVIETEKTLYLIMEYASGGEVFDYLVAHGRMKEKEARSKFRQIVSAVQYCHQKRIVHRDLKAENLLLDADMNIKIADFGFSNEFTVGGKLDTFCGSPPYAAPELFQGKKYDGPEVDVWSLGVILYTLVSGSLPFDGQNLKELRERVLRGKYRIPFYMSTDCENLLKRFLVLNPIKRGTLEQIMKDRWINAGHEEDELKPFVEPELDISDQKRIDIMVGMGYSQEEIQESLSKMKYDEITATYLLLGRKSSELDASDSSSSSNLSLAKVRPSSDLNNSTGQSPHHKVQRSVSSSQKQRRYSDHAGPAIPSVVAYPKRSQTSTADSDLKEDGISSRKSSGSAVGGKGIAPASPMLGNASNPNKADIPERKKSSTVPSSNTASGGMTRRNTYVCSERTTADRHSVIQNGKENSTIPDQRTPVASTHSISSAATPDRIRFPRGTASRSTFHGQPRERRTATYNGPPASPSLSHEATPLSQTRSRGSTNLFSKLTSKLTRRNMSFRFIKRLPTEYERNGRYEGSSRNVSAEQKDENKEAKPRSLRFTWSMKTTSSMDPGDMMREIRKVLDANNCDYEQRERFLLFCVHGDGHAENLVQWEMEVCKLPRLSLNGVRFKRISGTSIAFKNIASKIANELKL
Sequence of Death-associated protein kinase 1 (Homo sapiens) (P53355 whole entry, looked up): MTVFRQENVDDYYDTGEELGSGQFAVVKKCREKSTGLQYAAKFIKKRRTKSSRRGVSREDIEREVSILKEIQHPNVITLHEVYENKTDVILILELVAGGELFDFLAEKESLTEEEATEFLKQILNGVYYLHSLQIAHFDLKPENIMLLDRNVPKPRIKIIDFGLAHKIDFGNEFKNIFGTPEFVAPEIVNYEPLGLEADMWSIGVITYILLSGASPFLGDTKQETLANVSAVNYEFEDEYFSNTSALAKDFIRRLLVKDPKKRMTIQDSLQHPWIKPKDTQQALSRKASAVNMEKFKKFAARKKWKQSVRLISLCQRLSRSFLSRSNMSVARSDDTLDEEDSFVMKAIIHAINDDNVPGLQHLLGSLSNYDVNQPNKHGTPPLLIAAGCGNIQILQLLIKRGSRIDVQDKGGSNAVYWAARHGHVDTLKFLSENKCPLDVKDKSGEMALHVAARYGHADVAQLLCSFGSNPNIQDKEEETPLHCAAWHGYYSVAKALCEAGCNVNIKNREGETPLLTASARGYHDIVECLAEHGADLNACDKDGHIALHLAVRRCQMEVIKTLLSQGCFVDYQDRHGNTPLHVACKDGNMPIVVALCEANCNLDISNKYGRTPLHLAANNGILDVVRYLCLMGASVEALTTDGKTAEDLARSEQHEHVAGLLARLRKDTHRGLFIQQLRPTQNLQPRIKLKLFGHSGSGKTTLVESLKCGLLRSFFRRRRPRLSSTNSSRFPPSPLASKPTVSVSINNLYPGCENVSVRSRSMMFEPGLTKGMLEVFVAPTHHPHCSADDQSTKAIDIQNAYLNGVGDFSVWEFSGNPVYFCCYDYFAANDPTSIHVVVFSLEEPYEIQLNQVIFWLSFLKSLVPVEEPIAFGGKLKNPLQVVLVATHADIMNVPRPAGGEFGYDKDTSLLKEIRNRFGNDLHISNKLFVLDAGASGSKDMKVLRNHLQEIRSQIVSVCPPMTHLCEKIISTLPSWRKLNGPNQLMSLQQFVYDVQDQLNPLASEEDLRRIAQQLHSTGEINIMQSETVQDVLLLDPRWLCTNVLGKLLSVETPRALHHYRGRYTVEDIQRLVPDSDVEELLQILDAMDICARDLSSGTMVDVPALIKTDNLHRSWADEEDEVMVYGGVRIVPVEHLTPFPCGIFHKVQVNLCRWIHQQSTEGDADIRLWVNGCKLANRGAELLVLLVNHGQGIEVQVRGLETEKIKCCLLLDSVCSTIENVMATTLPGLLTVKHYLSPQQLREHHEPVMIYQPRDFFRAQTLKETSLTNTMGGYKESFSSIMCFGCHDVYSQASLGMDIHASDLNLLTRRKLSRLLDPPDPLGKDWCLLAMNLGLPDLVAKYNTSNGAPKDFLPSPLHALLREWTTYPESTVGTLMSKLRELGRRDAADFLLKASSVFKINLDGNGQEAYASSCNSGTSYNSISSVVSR
Sequence of Calcium/calmodulin-dependent protein kinase type II subunit alpha (Homo sapiens) (Q9UQM7 whole entry): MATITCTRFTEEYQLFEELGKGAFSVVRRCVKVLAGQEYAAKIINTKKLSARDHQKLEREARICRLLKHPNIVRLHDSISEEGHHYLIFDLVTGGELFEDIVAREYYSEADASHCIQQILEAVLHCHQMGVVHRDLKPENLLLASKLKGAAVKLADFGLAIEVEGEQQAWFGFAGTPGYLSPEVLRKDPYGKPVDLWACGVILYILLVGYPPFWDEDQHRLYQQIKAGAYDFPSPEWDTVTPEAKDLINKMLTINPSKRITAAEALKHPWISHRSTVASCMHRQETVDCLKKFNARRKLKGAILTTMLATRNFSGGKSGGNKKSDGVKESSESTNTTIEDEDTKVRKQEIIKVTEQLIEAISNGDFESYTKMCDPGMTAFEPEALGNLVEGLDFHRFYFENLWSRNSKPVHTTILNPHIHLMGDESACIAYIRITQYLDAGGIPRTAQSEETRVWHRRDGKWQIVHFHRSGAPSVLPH
Sequence of Serine/threonine-protein kinase Chk2 (Homo sapiens) (O96017 whole entry): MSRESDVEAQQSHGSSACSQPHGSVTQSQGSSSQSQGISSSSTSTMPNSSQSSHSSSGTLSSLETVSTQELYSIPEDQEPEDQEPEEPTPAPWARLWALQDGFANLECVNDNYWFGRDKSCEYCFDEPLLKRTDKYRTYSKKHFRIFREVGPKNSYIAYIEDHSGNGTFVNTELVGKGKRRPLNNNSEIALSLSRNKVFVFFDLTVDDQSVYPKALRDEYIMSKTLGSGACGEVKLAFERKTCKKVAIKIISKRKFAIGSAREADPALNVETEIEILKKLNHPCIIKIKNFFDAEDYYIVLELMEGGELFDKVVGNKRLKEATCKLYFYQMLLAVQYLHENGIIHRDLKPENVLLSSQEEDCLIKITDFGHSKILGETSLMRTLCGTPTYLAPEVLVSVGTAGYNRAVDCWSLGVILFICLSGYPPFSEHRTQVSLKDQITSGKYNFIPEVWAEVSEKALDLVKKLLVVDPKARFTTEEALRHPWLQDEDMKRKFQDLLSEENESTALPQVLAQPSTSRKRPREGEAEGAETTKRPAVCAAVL

As for `CCn1c(-c2nonc2N)nc2c(C#CC(C)(C)O)ncc(OC3CCNCC3)c21`, the inhibition – broadly, the relative decrease from the control value, in per cent – in test [1] turned out to be 5.73%; in test [2] it was 4.43%; in [3] it was 8.15%; in [4] it was 1.96%; in test [5], 6.84%; in test [6] it was 2%. Besides, the inhibition in [7] was 4.29%; in [8] it was 2.65%; in test [9] it was 7.53%; in test [10], 4.3%; in [11], 5.68%; in test [12] it was 0.06%. Moreover, the inhibition stood at 3.29% in test [13]; 1.3% in [14]; 3.78% in [15]; 3.98% in test [16]; 4.41% in test [17]; 20.8% in [18]. The inhibition in test [19] was determined as 74.1%; in test [20] it was 21.2%.
`COC(=O)c1sc(-n2cnc3cc(OC)c(OC)cc32)cc1OCc1ccccc1C(F)(F)F`: the inhibition in [1] came to 5.27%; in [2] it was 4.25%; in test [3], 11.3%; in test [4], 1.9%; in test [5] it was 11.2%; in [6] it was 1.72%. Besides, the inhibition in [7] came out at 2.67%; in test [8], 3.73%; in test [9], 4.65%; in [10], 0.08%; in test [11], 1.94%; in [12] it was 2.16%. Besides, the inhibition in test [13] was determined as 0.62%; in [14], 1.81%; in test [15], 1.73%; in [16] it was 4.86%; in test [17], 5.46%; in test [18] it was 2.71%. The inhibition in [19] was 6.82%; in test [20] it was 2.38%.
As for `Cc1cccc(Nc2ncc(-c3ccccc3)o2)c1`, the inhibition came to 7.1% in test [1]; 4.42% in test [2]; 6.85% in test [3]; 1.87% in test [4]; 4.2% in test [5]; 4.59% in test [6]. Moreover, the inhibition in [7] was 6.26%; in test [8], 3.02%; in test [9], 6.44%; in test [10], 5.26%; in test [11] it was 3.39%; in test [12], -0.51%. The inhibition in [13] is 1.2%; in [14], 1.15%; in test [15] it was 3.82%; in [16], 3.13%; in test [17], 4.32%; in test [18], 2.41%. In addition, the inhibition worked out at 8.07% in test [19] and 3.98% in test [20].
Regarding `COc1cccc(-n2ncc3c(N/N=C/c4ccc(F)cc4)ncnc32)c1`, the inhibition was 3.26% in test [1]; 3.08% in test [2]; 3.49% in test [3]; -2.69% in [4]; -2.57% in [5]; 2.07% in test [6]. Besides, the inhibition in [7] is 5.65%; in [8], 2.49%; in test [9] it was 3.64%; in test [10], 4.6%; in test [11], 5.45%; in [12], 1.07%. Moreover, the inhibition in [13] stood at 0.2%; in test [14], 1.96%; in test [15], 2.72%; in [16], 3.14%; in [17], 3.2%; in test [18], 3.33%. In addition, the values for the inhibition in test [19] and in test [20] were 5.14% and 4.91%, respectively.
As to `COc1cccc(-c2c[nH]c3c(N/N=C/c4ccncc4)ncnc23)c1`, the inhibition in test [1] was found to be 6.66%; in test [2], 3.84%; in test [3], 15.2%; in test [4], 1.55%; in test [5], 4.18%; in test [6], 7.71%. Besides, the inhibition was 11.3% in test [7]; 5.73% in test [8]; 6.91% in [9]; 9.18% in test [10]; 11.2% in test [11]; 1.17% in test [12]. The inhibition came to 8.13% in test [13]; 2.94% in [14]; 3.56% in test [15]; 9.72% in test [16]; 11.1% in test [17]; 2.74% in test [18]. For the same compound, the inhibition came out at 8.15% in test [19] and 6.06% in [20].
In the case of `COc1ccc2c(-c3ccnc(Nc4cccc(OC(F)(F)F)c4)n3)cnn2n1`, the inhibition was 3.59% in test [1]; 2.75% in test [2]; 5.82% in [3]; -0.96% in test [4]; -0.82% in [5]; 3.59% in test [6]. Moreover, the inhibition in [7] worked out at 5.26%; in test [8], 3.11%; in test [9], 5.21%; in test [10], 5.2%; in test [11], 5.37%; in test [12] it was 0.72%. Besides, the inhibition in [13] turned out to be 0.97%; in [14], 2.32%; in test [15] it was 2.88%; in test [16] it was 4.5%; in [17], 5.2%; in [18], 2.92%. The values for the inhibition in test [19] and in test [20] were 6.68% and 0.91%, respectively.
`Fc1ccc(-c2nn3ncccc3c2-c2ccnc(Nc3ccc4c(c3)OCCO4)n2)cc1`: the inhibition in test [1] was determined as 4.05%; in [2] it was 3.8%; in test [3], 5.51%; in test [4] it was 0.98%; in [5], 1.52%; in test [6], 1.26%. Besides, the inhibition in [7] is -1.02%; in test [8] it was 3.9%; in [9], 5.77%; in test [10], 0.23%; in test [11], 2.12%; in test [12] it was 1.43%. Also, the inhibition in [13] was -0.42%; in test [14], 1.56%; in test [15], 1.39%; in test [16], 34.4%; in [17], 37.8%; in test [18], 1.97%. The inhibition in test [19] was determined as 3.47%; in test [20] it was 4.24%.
